Experiment [1] addresses Mast/stem cell growth factor receptor Kit (Homo sapiens) (UniProt P10721). To be noted: at 1 µM.
The subject of experiment [2] is Mast/stem cell growth factor receptor Kit (Homo sapiens), P10721 [D816V]. Conditions: at 0.1 µM.
Experiment [3] shares this test system. Conditions: at 1 µM.
Experiment [4] concerns Mast/stem cell growth factor receptor Kit (Homo sapiens), P10721 [T670I]. To be noted: at 0.1 µM.
For experiment [5] the test system is unchanged. To be noted: at 1 µM.
Experiment [6] deals with Mast/stem cell growth factor receptor Kit (Homo sapiens), P10721 [V560G]. Conditions: at 0.1 µM.
Chain of Mast/stem cell growth factor receptor Kit (Homo sapiens), P10721 [V560G] (P10721 whole entry V560G): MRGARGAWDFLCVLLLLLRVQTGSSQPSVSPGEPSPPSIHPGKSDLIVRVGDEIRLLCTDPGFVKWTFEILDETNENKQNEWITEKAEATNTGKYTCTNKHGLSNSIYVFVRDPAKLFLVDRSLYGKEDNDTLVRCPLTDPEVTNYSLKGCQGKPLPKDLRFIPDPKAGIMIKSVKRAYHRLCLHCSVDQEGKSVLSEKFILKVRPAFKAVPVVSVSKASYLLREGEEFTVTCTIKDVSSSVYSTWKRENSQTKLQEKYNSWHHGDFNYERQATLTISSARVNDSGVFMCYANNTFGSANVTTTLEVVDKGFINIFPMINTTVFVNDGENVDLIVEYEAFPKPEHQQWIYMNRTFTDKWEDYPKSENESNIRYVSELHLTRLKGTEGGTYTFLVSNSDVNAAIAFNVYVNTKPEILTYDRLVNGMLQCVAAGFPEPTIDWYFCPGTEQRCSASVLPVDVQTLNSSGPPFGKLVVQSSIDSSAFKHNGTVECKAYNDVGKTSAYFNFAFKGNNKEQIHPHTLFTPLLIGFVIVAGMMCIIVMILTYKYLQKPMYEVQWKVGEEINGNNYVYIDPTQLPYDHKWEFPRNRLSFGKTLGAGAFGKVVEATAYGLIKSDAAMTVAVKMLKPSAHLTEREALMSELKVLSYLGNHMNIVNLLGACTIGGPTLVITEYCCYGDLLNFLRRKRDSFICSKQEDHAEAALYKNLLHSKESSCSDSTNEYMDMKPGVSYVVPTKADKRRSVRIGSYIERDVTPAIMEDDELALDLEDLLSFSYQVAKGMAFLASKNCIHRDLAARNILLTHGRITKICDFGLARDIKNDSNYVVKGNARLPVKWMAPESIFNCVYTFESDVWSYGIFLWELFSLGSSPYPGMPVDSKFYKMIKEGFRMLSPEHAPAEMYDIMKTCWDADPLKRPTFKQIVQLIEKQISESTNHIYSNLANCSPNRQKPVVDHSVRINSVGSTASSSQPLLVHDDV
Experiment [7] has the same test system. To be noted: at 1 µM.
The target in experiment [8] is Tyrosine-protein kinase Lck (Homo sapiens) (UniProt P06239). To be noted: at 0.1 µM.
Chain of Tyrosine-protein kinase Lck (Homo sapiens) (P06239 2-509 limits assumed): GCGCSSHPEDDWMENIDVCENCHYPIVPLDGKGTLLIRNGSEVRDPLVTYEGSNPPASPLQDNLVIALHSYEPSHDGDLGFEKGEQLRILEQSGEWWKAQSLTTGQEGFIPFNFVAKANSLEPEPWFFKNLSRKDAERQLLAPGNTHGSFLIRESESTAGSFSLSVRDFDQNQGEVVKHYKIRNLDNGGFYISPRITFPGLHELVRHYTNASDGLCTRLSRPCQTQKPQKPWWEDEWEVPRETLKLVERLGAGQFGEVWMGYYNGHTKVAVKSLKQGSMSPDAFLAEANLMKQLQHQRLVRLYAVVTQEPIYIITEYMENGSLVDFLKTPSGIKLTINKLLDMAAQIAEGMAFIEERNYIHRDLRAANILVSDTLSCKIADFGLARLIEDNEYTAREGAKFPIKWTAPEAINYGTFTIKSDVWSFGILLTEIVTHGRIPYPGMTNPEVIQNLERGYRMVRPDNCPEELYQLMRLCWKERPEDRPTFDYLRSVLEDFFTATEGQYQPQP
For experiment [9] the target is unchanged. To be noted: at 1 µM.
Experiment [10] concerns the target Leukocyte tyrosine kinase receptor (Homo sapiens) (UniProt P29376). Conditions: at 0.1 µM.
The target is the same in experiment [11]. To be noted: at 1 µM.
In experiment [12] the target is Tyrosine-protein kinase Lyn (Homo sapiens) (UniProt P07948). Conditions: at 0.1 µM.
Chain of Tyrosine-protein kinase Lyn (Homo sapiens) (P07948 2-512 limits assumed): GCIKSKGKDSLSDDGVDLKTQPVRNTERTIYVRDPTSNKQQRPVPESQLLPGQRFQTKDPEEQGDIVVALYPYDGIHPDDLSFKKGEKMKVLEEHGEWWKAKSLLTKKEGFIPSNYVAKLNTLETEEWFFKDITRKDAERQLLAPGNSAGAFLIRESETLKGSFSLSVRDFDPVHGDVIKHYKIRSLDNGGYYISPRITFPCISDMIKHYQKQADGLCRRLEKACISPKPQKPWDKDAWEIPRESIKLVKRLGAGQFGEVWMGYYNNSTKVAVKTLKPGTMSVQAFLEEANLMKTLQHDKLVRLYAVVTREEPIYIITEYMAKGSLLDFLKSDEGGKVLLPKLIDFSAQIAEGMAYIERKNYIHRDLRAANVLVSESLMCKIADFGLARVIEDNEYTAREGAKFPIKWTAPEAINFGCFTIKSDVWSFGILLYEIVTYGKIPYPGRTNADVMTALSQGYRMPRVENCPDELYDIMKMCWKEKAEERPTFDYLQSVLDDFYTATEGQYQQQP
Experiment [13] has the same target. To be noted: at 1 µM.
The target is the same in experiment [14]. To be noted: at 0.1 µM. The source holds these as a separate data set.
The target is the same in experiment [15]. Conditions: at 1 µM. This is another data set of the same source.
The target in experiment [16] is T1, Tyrosine-protein kinase Mer (Homo sapiens) (UniProt Q12866).
T1 sequence (whole entry): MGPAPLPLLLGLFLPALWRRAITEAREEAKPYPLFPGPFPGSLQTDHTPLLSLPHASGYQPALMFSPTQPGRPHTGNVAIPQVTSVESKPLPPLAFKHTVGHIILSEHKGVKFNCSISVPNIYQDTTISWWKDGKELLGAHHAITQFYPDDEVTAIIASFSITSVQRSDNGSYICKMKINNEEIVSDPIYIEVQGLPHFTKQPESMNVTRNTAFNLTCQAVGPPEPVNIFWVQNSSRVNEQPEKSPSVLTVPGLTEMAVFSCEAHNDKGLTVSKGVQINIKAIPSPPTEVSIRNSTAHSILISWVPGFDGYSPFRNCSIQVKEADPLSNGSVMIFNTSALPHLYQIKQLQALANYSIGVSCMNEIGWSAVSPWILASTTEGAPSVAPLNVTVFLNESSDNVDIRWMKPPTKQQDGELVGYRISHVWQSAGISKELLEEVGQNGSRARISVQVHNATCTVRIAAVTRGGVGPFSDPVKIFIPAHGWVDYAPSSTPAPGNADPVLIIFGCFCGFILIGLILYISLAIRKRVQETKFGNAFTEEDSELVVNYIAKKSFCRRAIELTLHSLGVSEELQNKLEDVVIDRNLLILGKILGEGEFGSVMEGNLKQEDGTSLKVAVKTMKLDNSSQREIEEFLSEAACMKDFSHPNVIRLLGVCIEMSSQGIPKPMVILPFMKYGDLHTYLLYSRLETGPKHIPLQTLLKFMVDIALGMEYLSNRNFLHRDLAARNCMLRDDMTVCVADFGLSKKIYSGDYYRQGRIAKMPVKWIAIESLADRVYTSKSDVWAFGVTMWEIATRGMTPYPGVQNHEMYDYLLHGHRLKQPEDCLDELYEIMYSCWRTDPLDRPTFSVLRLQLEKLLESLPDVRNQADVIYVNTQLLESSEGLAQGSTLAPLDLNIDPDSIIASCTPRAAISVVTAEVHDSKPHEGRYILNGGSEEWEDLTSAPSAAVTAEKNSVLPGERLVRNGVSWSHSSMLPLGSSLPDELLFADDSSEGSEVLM
Conditions: at 0.1 µM.

For experiment [17], the target named is T1, Tyrosine-protein kinase Mer (Homo sapiens). Conditions: at 1 µM.
The target of experiment [18] is Hepatocyte growth factor receptor (Homo sapiens) (UniProt P08581). Conditions: at 0.1 µM.
Chain of Hepatocyte growth factor receptor (Homo sapiens) (P08581 whole entry): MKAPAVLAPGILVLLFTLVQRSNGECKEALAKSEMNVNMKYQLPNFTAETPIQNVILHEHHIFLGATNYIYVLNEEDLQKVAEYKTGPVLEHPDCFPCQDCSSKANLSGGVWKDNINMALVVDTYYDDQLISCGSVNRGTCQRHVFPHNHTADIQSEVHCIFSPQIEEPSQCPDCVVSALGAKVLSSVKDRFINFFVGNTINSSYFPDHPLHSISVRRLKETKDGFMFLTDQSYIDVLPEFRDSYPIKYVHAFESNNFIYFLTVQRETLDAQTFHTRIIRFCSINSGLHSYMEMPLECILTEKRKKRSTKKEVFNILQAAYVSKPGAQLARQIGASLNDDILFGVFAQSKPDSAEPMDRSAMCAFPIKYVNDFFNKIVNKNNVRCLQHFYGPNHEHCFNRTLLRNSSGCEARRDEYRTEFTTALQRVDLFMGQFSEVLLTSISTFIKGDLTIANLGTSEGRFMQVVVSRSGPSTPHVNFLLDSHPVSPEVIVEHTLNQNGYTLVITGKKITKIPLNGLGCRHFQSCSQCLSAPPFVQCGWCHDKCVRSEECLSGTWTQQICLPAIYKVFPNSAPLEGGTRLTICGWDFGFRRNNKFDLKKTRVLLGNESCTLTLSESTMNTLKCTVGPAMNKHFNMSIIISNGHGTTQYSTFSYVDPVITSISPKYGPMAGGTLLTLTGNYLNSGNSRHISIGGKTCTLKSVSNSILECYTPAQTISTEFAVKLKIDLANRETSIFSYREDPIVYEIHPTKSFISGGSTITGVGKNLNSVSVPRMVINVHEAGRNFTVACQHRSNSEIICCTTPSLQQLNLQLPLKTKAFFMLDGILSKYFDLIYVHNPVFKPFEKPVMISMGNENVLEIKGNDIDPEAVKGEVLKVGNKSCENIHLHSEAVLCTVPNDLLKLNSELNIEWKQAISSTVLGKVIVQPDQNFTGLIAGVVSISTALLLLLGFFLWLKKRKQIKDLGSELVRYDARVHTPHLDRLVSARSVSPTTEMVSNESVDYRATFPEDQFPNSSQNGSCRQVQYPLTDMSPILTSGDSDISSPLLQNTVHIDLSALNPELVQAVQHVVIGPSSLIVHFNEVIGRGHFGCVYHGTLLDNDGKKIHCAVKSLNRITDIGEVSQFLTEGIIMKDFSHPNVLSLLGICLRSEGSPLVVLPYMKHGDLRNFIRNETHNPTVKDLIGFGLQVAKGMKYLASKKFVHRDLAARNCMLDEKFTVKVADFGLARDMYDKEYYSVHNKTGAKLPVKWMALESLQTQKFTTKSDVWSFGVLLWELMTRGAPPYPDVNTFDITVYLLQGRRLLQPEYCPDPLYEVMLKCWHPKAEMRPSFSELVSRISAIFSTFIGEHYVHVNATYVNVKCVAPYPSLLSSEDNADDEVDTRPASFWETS
Experiment [19] has the same target. Conditions: at 1 µM.
Experiment [20] concerns the target T2, Muscle, skeletal receptor tyrosine-protein kinase (Homo sapiens) (UniProt O15146).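 Also: values are mean inhibition of MuSK from the GSK PKIS kinase screening panel.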
T2 sequence (whole entry): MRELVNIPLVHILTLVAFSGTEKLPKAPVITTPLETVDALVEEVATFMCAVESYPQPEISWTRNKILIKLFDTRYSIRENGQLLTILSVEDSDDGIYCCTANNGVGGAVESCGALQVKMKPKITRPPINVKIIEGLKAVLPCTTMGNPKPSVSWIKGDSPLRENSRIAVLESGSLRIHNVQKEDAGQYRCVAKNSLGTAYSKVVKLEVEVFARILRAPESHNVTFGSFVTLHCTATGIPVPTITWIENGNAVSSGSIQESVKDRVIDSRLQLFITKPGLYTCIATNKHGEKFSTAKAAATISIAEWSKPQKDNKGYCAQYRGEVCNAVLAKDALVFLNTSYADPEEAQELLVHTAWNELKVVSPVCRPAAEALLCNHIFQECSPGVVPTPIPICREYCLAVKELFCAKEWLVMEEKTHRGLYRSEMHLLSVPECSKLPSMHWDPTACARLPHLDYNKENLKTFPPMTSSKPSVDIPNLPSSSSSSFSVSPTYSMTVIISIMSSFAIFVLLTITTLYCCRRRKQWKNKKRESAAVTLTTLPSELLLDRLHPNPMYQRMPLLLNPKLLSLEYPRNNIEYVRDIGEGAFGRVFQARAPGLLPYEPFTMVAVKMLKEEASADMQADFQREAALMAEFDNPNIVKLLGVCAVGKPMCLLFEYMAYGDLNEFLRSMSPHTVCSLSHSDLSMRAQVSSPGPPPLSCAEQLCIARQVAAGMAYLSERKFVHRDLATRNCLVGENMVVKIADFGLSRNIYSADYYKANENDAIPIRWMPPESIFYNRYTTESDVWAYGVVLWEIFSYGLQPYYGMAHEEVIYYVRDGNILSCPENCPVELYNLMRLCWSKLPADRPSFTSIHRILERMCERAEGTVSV
Conditions: at 0.1 µM.

Chain of Mast/stem cell growth factor receptor Kit (Homo sapiens) (P10721 whole entry): as the sequence (P10721 whole entry V560G) above, with G560V counted along it
Chain of Mast/stem cell growth factor receptor Kit (Homo sapiens), P10721 [T670I] (P10721 whole entry T670I): as the sequence (P10721 whole entry V560G) above, with G560V, T670I counted along it
Chain of Leukocyte tyrosine kinase receptor (Homo sapiens) (P29376 whole entry): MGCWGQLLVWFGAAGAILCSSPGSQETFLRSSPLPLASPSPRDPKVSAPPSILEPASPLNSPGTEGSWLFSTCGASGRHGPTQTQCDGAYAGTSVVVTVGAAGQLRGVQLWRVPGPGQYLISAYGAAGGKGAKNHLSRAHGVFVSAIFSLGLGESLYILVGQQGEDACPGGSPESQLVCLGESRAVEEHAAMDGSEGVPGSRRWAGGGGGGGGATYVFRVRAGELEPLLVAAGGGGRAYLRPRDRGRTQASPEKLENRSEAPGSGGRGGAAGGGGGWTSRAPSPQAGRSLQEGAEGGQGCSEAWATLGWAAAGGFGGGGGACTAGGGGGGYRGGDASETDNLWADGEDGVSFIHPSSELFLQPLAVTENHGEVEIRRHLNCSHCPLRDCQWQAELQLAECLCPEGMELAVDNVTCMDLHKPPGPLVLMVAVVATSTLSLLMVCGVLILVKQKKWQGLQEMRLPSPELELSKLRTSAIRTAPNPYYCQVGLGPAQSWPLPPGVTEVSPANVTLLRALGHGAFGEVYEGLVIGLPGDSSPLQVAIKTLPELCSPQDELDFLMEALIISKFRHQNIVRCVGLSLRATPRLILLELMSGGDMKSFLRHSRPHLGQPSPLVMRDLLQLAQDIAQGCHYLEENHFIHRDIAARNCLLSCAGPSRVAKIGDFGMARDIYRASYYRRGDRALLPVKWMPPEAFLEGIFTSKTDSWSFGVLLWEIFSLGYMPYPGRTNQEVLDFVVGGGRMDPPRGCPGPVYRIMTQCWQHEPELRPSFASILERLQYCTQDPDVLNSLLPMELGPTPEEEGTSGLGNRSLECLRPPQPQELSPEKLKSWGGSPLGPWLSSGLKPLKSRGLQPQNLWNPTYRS
Chain of Mast/stem cell growth factor receptor Kit (Homo sapiens), P10721 [D816V] (P10721 whole entry D816V): as the sequence (P10721 whole entry V560G) above, with G560V, D816V counted along it

On to `Fc1ccc(-c2ncn(C3CCNCC3)c2-c2ccnc(Oc3ccc4c(c3)OCO4)n2)cc1`, for which the inhibition in experiment [1] is 9.68%; in [2], 4.71%; in experiment [3] it was 5.2%; in [4], 3.24%; in experiment [5] it was 3.64%; in experiment [6], -1.09%. Also, the inhibition was -0.53% in experiment [7]; 3.98% in experiment [8]; 8.64% in experiment [9]; 3.89% in [10]; 8.02% in [11]; 5.3% in experiment [12]. Besides, the inhibition in [13] is 7.55%; in experiment [14], 3.33%; in experiment [15], 5.4%; in experiment [16] it was 2.7%; in [17], 5.24%; in experiment [18] it was 2.27%. The figures for the inhibition in [19] and in experiment [20] were 7.4% and 5.07%, respectively.
For the compound `O=C1Nc2ccc(I)cc2C1=Cc1cc(Br)c(O)c(Br)c1`, the inhibition was 18.4% in experiment [1]; 2.74% in [2]; 2.13% in experiment [3]; -0.52% in [4]; 4.39% in experiment [5]; -4.29% in experiment [6]. Also, the inhibition was -1.08% in experiment [7]; 3.11% in [8]; 3.54% in experiment [9]; 4.82% in experiment [10]; 9.99% in experiment [11]; 4.2% in experiment [12]. The inhibition in experiment [13] worked out at 7.49%; in experiment [14], 2.6%; in experiment [15] it was 4.55%; in experiment [16] it was 2.32%; in [17], 2.36%; in experiment [18], 1.23%. The inhibition in [19] was 4.15%; in experiment [20], 1.59%.
Consider `COc1cc2ncn(-c3cc(OCc4ccccc4C(F)(F)F)c(C(C)=O)s3)c2cc1OC`, for which the inhibition in experiment [1] is 4.53%; in [2], 2.21%; in experiment [3], 1.58%; in [4] it was 2.81%; in experiment [5] it was 6.12%; in experiment [6], -1.46%. For the same compound, the inhibition in [7] came out at 1.6%; in [8], 4.22%; in [9] it was 9.66%; in experiment [10], 2.03%; in [11] it was 3.33%; in experiment [12], 3.36%. Also, the inhibition in experiment [13] is 6.9%; in experiment [14], 4.22%; in experiment [15], 6.9%; in [16], -0.14%; in experiment [17], 4.1%; in experiment [18], 1.74%. Moreover, the inhibition was determined as 13.5% in experiment [19] and 2.48% in experiment [20].
`CCS(=O)(=O)c1ccc(OC)c(Nc2ncc(-c3cccc(-c4ccccc4F)c3)o2)c1`: the inhibition was 90.9% in experiment [1]; -0.16% in [2]; 6.62% in experiment [3]; 2.77% in [4]; 19.6% in experiment [5]; 4.79% in experiment [6]. The inhibition amounted to 19.7% in experiment [7]; 9.89% in experiment [8]; 55.8% in experiment [9]; 1.34% in experiment [10]; 4.54% in [11]; 14.8% in [12]. In addition, the inhibition is 62.5% in [13]; 10.6% in [14]; 55.8% in experiment [15]; 0.82% in [16]; 3% in experiment [17]; 2.87% in experiment [18]. Further, the results for the inhibition in [19] and in experiment [20] were 3.52% and 2.39%, respectively.
For `O=C(Nc1n[nH]c2nc(-c3ccc(O)cc3)c(Br)cc12)C1CC1`, the inhibition was 63.1% in experiment [1]; 9.03% in [2]; 10.1% in [3]; 3.13% in [4]; 4.94% in [5]; 2.07% in [6]. Besides, the inhibition in [7] worked out at 10.8%; in experiment [8] it was 6.75%; in [9] it was 22.2%; in experiment [10], 62.8%; in experiment [11], 91.6%; in experiment [12], 9.57%. Besides, the inhibition in experiment [13] was 16.2%; in experiment [14], 6.94%; in [15], 13%; in [16], 1.7%; in [17] it was 8.16%; in experiment [18], 4.98%. Also, the inhibition in experiment [19] came out at 10.9%; in [20], 4.48%.
For `CCc1cccc(CC)c1/C=C/c1cncc(C(=O)NC)c1`, the inhibition in [1] was 0.22%; in experiment [2] it was 2.9%; in [3], 0.24%; in experiment [4] it was 1.07%; in [5], 2.14%; in experiment [6] it was -2.51%. Also, the inhibition in [7] was 4.63%; in [8], 3.18%; in experiment [9], 4.94%; in experiment [10], 1.51%; in experiment [11] it was 0.4%; in [12], 3.99%. The inhibition in experiment [13] is 5.8%; in experiment [14], 1.75%; in experiment [15] it was 4.91%; in [16], -0.22%; in experiment [17], 4.08%; in experiment [18] it was -0.26%. In addition, the results for the inhibition in [19] and in [20] were 1.69% and 3.82%, respectively.

In general, inhibition refers to the relative decrease from the control value, in per cent.

Source of the values: ChEMBL document CHEMBL1961873, “Compounds: GSK PKIS; Assays: Nanosyn kinase panel” (2012).
